Screen size: about 1,300 compounds; fewer than 10 were called active. Another 9% or so got no clear call; they are omitted. Calls follow the shape of the dose curve; as a rule, active = well fitted curve in the direction sought with a large enough effect; inconclusive = small, poorly fitted or top-dose-only effect, or another doubt; inactive = no such curve, though single readings can be large or run the other way. Only a sample is shown. Entries that show only a call come without a potency.

The assay in a line: qHTS for antagonists of the Thyroid Stimulation Hormone Receptor: Hit Validation in Parental Cell Line. Particulars: parental HEK293 cells lacking TSHR, counter-screen; series mostly up to 56.9 µM. The text has this:
The thyroid-stimulating hormone receptor (TSHR) is a member of the 7 trans-membrane-spanning receptor (7TMR) family of cell surface receptors. TSHR-mediated hyperthyroidism is important in thyroid pathology. The development of small molecule antagonists of TSHR may lead to therapeutic approaches for TSHR-mediated hyperthyroidism caused by constitutively activating mutations or stimulating auto-antibodies associated with Graves' disease. Graves' disease is the leading cause of hyperthyroidism and is caused by autoantibodies that stimulate TSHR (TsAbs) causing thyroid growth and unregulated overproduction of thyroid hormones and existing treatments have liabilities (agranulocytosis). In addition, TSHRs are known to be expressed in multiple extrathyroidal tissues including bone, brain, kidney, testis, fat and cells of the immune system but the role of the TSHR in these tissues is not clear. Therefore, TSHR antagonists/inverse agonists could be used as probes of extrathyroidal TSHR function. Finally, TSHR inverse agonists, which are a subclass of antagonists that inhibit agonist-independent (or basal or constitutive) TSHR signaling, could be used to inhibit TSH-independent signaling in patients with recurrent or metastatic thyroid cancer who are receiving thyroid hormone to suppress TSH.
In collaboration between scientist from the NCGC and the NIDDK, a miniaturized HTRF high-throughput screen was developed. It's a cell based assay, where an anti cAMP antibody contains a fluorescent cryptate tag (excitation 337 nm; emission 620 nm) and the acceptor is cAMP-d2 (excitation 620 nm; emission 665 nm). When antibody and cAMP-d2 interact and are excited by a 337 nm light, a FRET occurs resulting in emission at 665 nm. The assay is competition between cAMP-d2 and cAMP (from the cell lysate). The homogeneous protocol allows for one step dispense after stimulation that is automation friendly. This is a hit validation assay in a counterscreen using parental HEK 293 cells lines.
NIH Chemical Genomics Center [NCGC]
NIH Molecular Libraries Probe Centers Network [MLPCN]
Assay Provider: Marvin Gershengorn, NIDDK
An anti cAMP antibody contains a fluorescent cryptate tag (excitation 337 nm; emission 620 nm) and the acceptor is cAMP-d2 (excitation 620 nm; emission 665 nm). When antibody and cAMP-d2 interact and are excited by a 337 nm light, a FRET occurs resulting in emission at 665 nm. The assay is competition between cAMP-d2 and cAMP (from the cell lysate). The homogeneous protocol allows for one step dispense after stimulation that is automation friendly. This assay uses parental HEK-EM 293 cells
For `O=C(Nc1ccc(Br)cc1)c1cccc(S(=O)(=O)Nc2cnc3ccccc3c2)c1`, the Potency result was “inactive”.
In the case of `Cc1[nH]c2ccccc2c1/C=C/c1cc[n+](C)cc1` it was “inactive”.
In the case of `COc1cccc(COc2cc3ccccc3nc2C)c1` it was “inactive”; in that of `Cc1cc2c(NCc3ccccc3)ncnc2s1`, “inactive”.
In the case of `COc1ccc(NS(=O)(=O)c2ccc(N/N=C(\C)c3ccncc3)c([N+](=O)[O-])c2)cc1` it was “inactive”; in that of `O=C(NCC1CCCN(C(=O)c2cccc(C(F)(F)F)c2)C1)c1ccc(F)cc1` (configuration not stated), “inactive”; in that of `Cc1ccc(C2=NS(=O)(=O)N(C)C(C(=O)NCc3ccc(F)cc3)=C2)cc1`, “inactive”.
Take `CN(C)S(=O)(=O)c1ccc(N2CCN(S(=O)(=O)c3ccc(F)cc3)CC2)c(Cl)c1`: the Potency entry was “inactive”.
`CCOC(=O)c1c(-c2ccccc2)csc1NC(=O)CSc1nnnn1C`: the Potency result is “inactive”.
The same measure for `O=C(c1cc(COc2cccc3cnccc23)on1)N1CCCC(CCCO)C1` (configuration not stated): “inactive”; for `CCOc1ccc(NS(=O)(=O)c2cc(NC(=O)c3cccc(C)c3)ccc2Cl)cc1`: “inactive”; for `O=C(CC1S/C(=N/N=C2CCCCCC2)NC1=O)Nc1ccc(Br)cc1F` (configuration not stated): “inactive”.
The same measure for `COc1ccc2nc(C)cc(N3CCN(S(=O)(=O)c4ccccc4F)CC3)c2c1`: “inactive”; for `COc1cc(/C=C(\C#N)c2nc3ccccc3s2)cc([N+](=O)[O-])c1O`: “inactive”; for `COc1ccc(C(=O)N2CCN(c3ccc([N+](=O)[O-])c(NCCc4ccc(OC)c(OC)c4)c3)CC2)cc1`: “inactive”.
The same measure for `COc1ccc(-c2csc(NC(=O)c3ccccc3NS(=O)(=O)c3ccc(C)cc3)n2)cc1`: “inactive”; for `CCCOc1ccc(-c2cc(C(=O)NCC3CCCO3)c3ccccc3n2)cc1` (configuration not stated): “inactive”.
Regarding `COc1ccc(C(=O)/C(=C\c2ccco2)N2C=CC=CC2=C(C#N)C#N)cc1`, the Potency entry is “inactive”.
In the case of `Cc1ccc([N+](=O)[O-])cc1S(=O)(=O)Nc1ccc(-c2ccc(N3CCCC3)nn2)cc1` it was “inactive”; in that of `O=C(NCCc1ccccc1)C(=O)NCC1OCCCN1S(=O)(=O)c1cc(F)ccc1F` (configuration not stated), “inactive”; in that of `CCc1nnc(NC(=O)c2ccc(Cl)c(S(=O)(=O)N3CCc4ccccc43)c2)s1`, “inactive”.
In the case of `COc1ccc(NC(=O)/C(Cl)=C(/Cl)S(=O)(=O)Cc2ccccc2)cn1` it was “inactive”.
The same measure for `COc1ccc(-c2csc3ncnc(N4CCN(S(=O)(=O)c5cccs5)CC4)c23)cc1`: “inactive”; for `O=[N+]([O-])c1cc(Br)c(O)c(/C=N/Nc2nnnn2-c2cccc3ccccc23)c1`: “inactive”; for `CC(C)Oc1ccc(C(=O)Nc2ccc(Cl)c(S(=O)(=O)Nc3ccc(Cl)cc3)c2)cc1`: “inactive”.
In the case of `Cc1cc(NC(=O)c2cc(-c3ccco3)on2)nn1Cc1ccc(Cl)cc1`, the Potency entry is “inactive”.
With `COc1cc(/C=N/Nc2ccc(C(=O)O)cc2)ccc1O`, the Potency result is “inactive”.
In the case of `CC(C)C(C)NC(=O)COc1ccc(Sc2ccc(OCC(=O)NC(C)C(C)C)cc2)cc1` (configuration not stated) it was “inactive”; in that of `O=[N+]([O-])c1ccc(NC(=S)NCCc2ccc(F)cc2)cc1`, “inactive”.
In the case of `CC(=O)c1c(C)[nH]c(C(=O)COc2cc(C)ccc2C(C)C)c1C` it was “inactive”.
Turning to `COc1ccc(C(=O)c2ccccc2)c2c(O)ccc(C(=O)c3ccccc3)c12`, the Potency result was “inactive”.
Consider `Cc1ccccc1Oc1cc(-n2ncc(Cl)c(Cl)c2=O)ncn1`, for which the Potency entry was “inactive”.
In the case of `COc1ccc(-c2csc(/C(C#N)=C\c3ccc(O)c([N+](=O)[O-])c3)n2)cc1OC` it was “inactive”; in that of `Cc1occc1-c1nnc(SCC(=O)Nc2nc(C(C)(C)C)cs2)o1`, “inactive”.
Consider `Cc1cc(C)n(C(=O)/C(C#N)=N/Nc2cc(Cl)cc(Cl)c2)n1`, for which the Potency result was “inactive”.
In the case of `Cc1ccc(-n2c(Cl)c(Cl)nc(Cl)c2=O)cc1` it was “inactive”.
Turning to `N#C/C(=N/Nc1ccc(OC(F)(F)F)cc1)C(N)=S`, the Potency result was “inactive”.

The values are drawn from PubChem BioAssay AID602441 (National Center for Advancing Translational Sciences (NCATS), 2012).
